High-throughput results (PubChem)
MBD2 DNA inh: MBD2-methylated oligo binding inhibition; Q9UBB5; TR-FRET, MBD2 binding to methylated oligonucleotide; inhibition, % at 4.4 µM; 370,000 compounds, 0.31% hits; AID 686964; in the data active = inhibition above about 13%
Casp6 inh: inhibitors of human caspase-6 | purified caspase-6, Z-VEID-R110 cleavage fluorescence | inhibition, % at 12.5 µM | 350,000 compounds, 0.53% hits;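 active = mean inhibition across replicates at least about 35%, with every replicate also reaching that limit, limit read from the data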;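 also: 0% = median of neutral control wells and 100% = no fluorescence left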
UHRF1 binding: UHRF1 methyl-DNA binding inhibition; AID 687016; 370,000 compounds, 0.75% hits; UHRF1 binding to methylated oligo, TR-FRET; Q96T88; inhibition, % at 4.4 µM; in the data active = inhibition above about 21%;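 also: UHRF1 SRA domain binding a hemimethylated CpG hairpin DNA probe; 0% = median of test compound wells and 100% = reference inhibitor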
LEDGF integ inh: blocks HIV-1 LEDGF/p75-dependent DNA integration. TR-FRET IN-LEDGF/p75 DNA integration, Eu/Cy5. 370,000 compounds, 0.64% hits. AID 743269. inhibition, % at 3.7 µM;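 active = inhibition above the screen-wide mean plus 3 SD, cut at about 13% in these data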;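 also: signal is the Cy5 over europium emission ratio at 671 and 618 nm; 0% = plate median of compound wells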
Numbers without * were called inactive; nt = not tested or not shown. Compounds with a hit are over-represented: about 1.4% of the library has one in this group of screens.

SMILES	MBD2 DNA inh	Casp6 inh	UHRF1 binding	LEDGF integ inh
C=CCNC(=O)C(=O)NCC(c1ccc2c(c1)OCO2)N1CCOCC1 (configuration not stated)	-6	-2	-2	0
O=C(O)c1cccc(Nc2ccnc(Nc3cccc(C(=O)O)c3)n2)c1	-2	35*	2	5
N/C(Cc1cccc2ccccc12)=N\OC(=O)c1ccccc1F	-11	41*	-8	4
CC(NCC1COc2ccccc2O1)C(=O)NCc1ccccc1 (configuration not stated)	9	-1	25*	1
O=C(NC1CCCCC1)C(C1CC1)N1CCc2ccccc2C1 (configuration not stated)	-10	-5	-1	2
COc1cc(/C=c2\sc3nc(=O)c(-c4ccccc4)nn3c2=O)ccc1OCCC(C)C	-4	nt	0	0
CC(C)n1nnnc1-c1ccc(Cl)cc1	2	4	21*	3
COc1ccc(NC(=O)Nc2ccc3c(c2)CC(=O)N([C@H](C)CO)C[C@H](C)[C@H](CN(C)C(=O)Nc2ccccc2)O3)cc1	nt	1	nt	nt
CNC(=O)C[C@@H]1CC[C@H]2[C@H](COc3ccc(NS(=O)(=O)c4cccc(F)c4)cc3C(=O)N2C)O1	nt	-2	nt	nt
CNC(=O)C[C@H]1CC[C@@H]2[C@H](COC[C@H](O)CN2Cc2ccc(C(F)(F)F)cc2)O1	nt	4	nt	nt
O=C(Nc1ccc2c(c1)[C@H]1C[C@H](CC(=O)N3CCCCC3)O[C@H](CO)[C@H]1O2)Nc1ccccc1F	nt	2	nt	nt
COc1ccc(NC(=O)N(C)C[C@H]2Oc3ccc(NC(=O)Cc4cn(C)c5ccccc45)cc3C(=O)N([C@H](C)CO)C[C@@H]2C)cc1	nt	0	nt	nt
CCCNC(=O)N(C)C[C@H]1Oc2cc(C#CCN(C)C)ccc2S(=O)(=O)N([C@@H](C)CO)C[C@@H]1C	nt	-14	nt	nt
N#Cc1c(=O)c2nc(NCc3ccccc3)ncc2n2ccccc12	-4	nt	-12	44*
C[C@H]1CN([C@@H](C)CO)C(=O)Cc2cc(NC(=O)Cc3ccccc3)ccc2O[C@@H]1CN(C)CC1CCCCC1	nt	1	nt	nt
CCOc1ccc(NC(=O)CN(C)C(=O)c2ccccc2OCc2cccc(C)c2)cc1OCC	0	-119	3	4
CC(=O)N(C)C[C@@H]1Oc2ncc(C#Cc3cccnc3)cc2C(=O)N([C@@H](C)CO)C[C@@H]1C	nt	2	nt	nt
Cc1noc(C)c1NC(=O)N(C)C[C@H]1Oc2ccc(NC(=O)Nc3ccc(F)cc3)cc2CC(=O)N([C@H](C)CO)C[C@H]1C	nt	1	nt	nt
C[C@H]1CN([C@@H](C)CO)C(=O)Cc2cc(NC(=O)CCC(F)(F)F)ccc2O[C@H]1CN(C)C(=O)Nc1ccccc1	nt	-1	nt	nt
CC(C)NC(=O)N(C)C[C@H]1OCCCC[C@@H](C)Oc2ccc(NC(=O)Nc3ccc(F)cc3)cc2C(=O)N([C@@H](C)CO)C[C@H]1C	nt	-4	nt	nt
O=C(CSc1ccsc1[N+](=O)[O-])Nc1cccc(F)c1	5	41*	4	4
Cc1ccc(S(=O)(=O)NC(C)C(c2cccs2)N2CCN(C)CC2)cc1 (configuration not stated)	-7	nt	0	1
CC1CN(C(=O)c2ccccc2Oc2ccccc2)CC(C)O1 (configuration not stated)	4	2	33*	3
Cn1c(=O)c2[nH]c(Nc3ccccc3)nc2n(C)c1=O	4	nt	2	0
COc1ccc(NC(=S)N2CCC(C(=O)c3ccc(C)cc3)CC2)c(OC)c1	2	0	26*	-8
SMILES	MBD2 DNA inh	Casp6 inh	UHRF1 binding	LEDGF integ inh
C[C@H]1CN([C@@H](C)CO)C(=O)c2cc(NC(=O)Nc3cccc4ccccc34)ccc2O[C@@H]1CN(C)S(C)(=O)=O	nt	1	nt	nt
Cc1ccc2cc(CN(Cc3ccc4c(c3)OCO4)Cc3nnnn3Cc3ccco3)c(=O)[nH]c2c1	3	5	0	4
COc1cc(-c2nnc(COC(=O)c3ccc([N+](=O)[O-])o3)o2)cc(OC)c1OC	0	58*	-2	1
COc1ccc(NC(=S)Nc2ccc3nc(C)c(C)nc3c2)cc1	2	nt	0	-3
C[C@@H]1CN([C@H](C)CO)C(=O)Cc2cc(NC(=O)Cn3cnnn3)ccc2O[C@H]1CN(C)S(=O)(=O)c1cccs1	nt	0	nt	nt
O=C1c2ccccc2C(=O)c2[nH]c(=O)[nH]c21	-12	83*	-5	3
O=C1CN(C(=O)C2CCCC2)CCN1	0	24	63*	-1
CSc1ccc(CCNC(=O)CCc2nnc3ccc(N4CCCC4)nn23)cc1	2	-2	0	-1
COc1cccc(NC(=O)CN(C)C(=O)CSCC(=O)Nc2ccc(C)cc2)c1	2	1	29*	0
C[C@@H]1CN([C@@H](C)CO)C(=O)c2cc(NC(=O)C3CCCCC3)ccc2O[C@@H](C)CCCCO[C@@H]1CN(C)S(=O)(=O)c1cccs1	nt	0	nt	nt
C[C@@H]1CN([C@H](C)CO)C(=O)c2cc(NC(=O)Nc3ccc(F)cc3)ccc2O[C@@H](C)CCCCO[C@H]1CN(C)Cc1ccccc1	nt	0	nt	nt
Cc1ccc(-n2[nH]c3c4c(ccc3c2=O)C(=O)c2ccccc2C4=O)cc1	4	-3	27*	-3
C[C@@H]1CN([C@@H](C)CO)C(=O)c2cc(-c3cccnc3)cnc2O[C@H]1CN(C)C(=O)C1CCOCC1	nt	0	nt	nt
CCCCSc1nc2[nH]ncc2c(=O)[nH]1	-6	-1	68*	1
CCCc1c2c(cc3c(=O)cc(C(=O)OCC)oc13)CCCC2	4	0	74*	0
C=C(C)C(=O)Nc1ccc2c(c1)OCCOCCOCCO2	3	53*	14	-1
Nc1c(C(=O)Nc2ccc(Br)cc2)sc2nc(-c3ccco3)ccc12	-1	nt	-4	15*
O=C(c1cccc(S(=O)(=O)Nc2ccccc2Cl)c1)N1CCN(c2ccccc2O)CC1	3	1	21*	-2
C[C@H](CO)N1C[C@H](C)[C@@H](CN(C)C(=O)C2CCOCC2)Oc2ncc(-c3ccccc3F)cc2C1=O	nt	-3	nt	nt
CCOC(=O)Cc1csc(NC(=O)c2c(C)noc2C)n1	8	19	24*	1
CC1CCN(C(=O)Cn2cc(C(F)(F)F)ccc2=O)c2ccccc2S1 (configuration not stated)	2	70*	10	4
COc1ccc(Cl)cc1NC(=O)c1ccc2c(SCC(=O)O)c3c(nc2c1)CCCC3	-3	37*	-1	-1
COc1ccc(-c2c(C(=O)c3ccccc3)[nH]c(N)c2C(=O)c2ccccc2)cc1OC	1	2	1	-2
O=C(NCCCO)c1cc([N+](=O)[O-])cc2c1C=Cc1ccccc1O2	3	89*	12	0
CCCOC(=O)c1c(NC(=O)C2CCCO2)sc(C(=O)OC)c1C (configuration not stated)	2	-4	25*	2
O=C(O)c1cc(Nc2cc(Cl)c3nonc3c2[N+](=O)[O-])ccc1O	-16	49*	-4	1
O=C(CCCN1CC=C(n2c(=O)[nH]c3ccccc32)CC1)c1ccc(F)cc1	2	-1	23*	-2
CN(C)S(=O)(=O)c1ccc(Cl)c(C(=O)Nc2nc3ccccc3[nH]2)c1	2	4	39*	-2
